Screens (PubChem)
D1 PAM: enhances dopamine response at the human D1 receptor; HEK293 TREx D1 cells, calcium flux, dopamine EC20 potentiation; 360,000 tested, 0.036% active; potentiation, % at 10 µM; AID 504651; in the data active = potentiation above about 30%; also: 0% is about no effect
D3 ag: D3 dopamine receptor (human) agonism | AID 652048 | D3R DiscoveRx beta-arrestin cells, luminescence, 90 min | 410,000 tested, 0.58% active | P35462 | max activation, %; in the data active = max activation above about 30%; also: 0% is about no effect
Target sequence (P35462 whole entry, looked up): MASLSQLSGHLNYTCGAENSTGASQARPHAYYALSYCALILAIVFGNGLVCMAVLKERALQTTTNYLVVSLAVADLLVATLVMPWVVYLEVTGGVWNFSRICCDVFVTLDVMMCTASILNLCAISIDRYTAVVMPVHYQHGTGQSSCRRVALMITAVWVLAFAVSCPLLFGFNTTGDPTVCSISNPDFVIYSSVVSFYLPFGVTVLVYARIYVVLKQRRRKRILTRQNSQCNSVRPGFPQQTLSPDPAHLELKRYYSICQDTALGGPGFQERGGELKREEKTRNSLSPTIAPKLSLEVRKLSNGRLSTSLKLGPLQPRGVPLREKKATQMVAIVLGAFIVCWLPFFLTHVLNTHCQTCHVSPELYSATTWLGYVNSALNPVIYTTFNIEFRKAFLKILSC
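Agonist-mode cell screen: cells plated at 1500/well and incubated overnight at 37 °C, then exposed to library compounds for 90 min at 37 °C. Detection reagent was added for 30–60 min at room temperature, and luminescence was read.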
D1 antagonist: human D1 dopamine receptor antagonism | P21728 | HEK293 TREx D1 cells, calcium flux, dopamine EC80; stronger effect = lower value | activity change, negative = inhibition, % at 10 µM | 360,000 tested, 3.2% active; in the data active = activity change below about -30%; also: % is scaled to controls: 0 for no effect and ±100 for the full control effect
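Using tetracycline-induced force-coupled D1 Hek293 cells and a calcium dye, signals were followed for 180 s after compound, then for 180 s after EC80 dopamine, to detect inhibitors.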
D1 ag: activates the human D1 dopamine receptor; P21728; HEK293 T-REx D1 cells, calcium flux, agonist mode; activation, % at 2 µM; 360,000 tested, 1% active; in the data active = activation above about 30%; also: 0% is about no effect
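Agonism was scored from calcium flux recorded over 180 s (1 read/s) after pintool compound addition, following a 10-cycle baseline. Cells were inducible force-coupled HEK293 TREx D1, plated overnight at 30 C and loaded with no-wash calcium dye.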
D3 antag: D3 dopamine receptor (human) antagonism; P35462; D3R cells, DiscoveRx beta-arrestin luminescence, antagonist mode; stronger effect = lower value; max response, negative = inhibition, %; 360,000 tested, 2.5% active; in the data active = max response below about -50%; inconclusive = no clear call, values can overlap the other calls; also: % is scaled to controls: 0 for no effect and ±100 for the full control effect
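Cells plated overnight at 1500 cells/well, then exposed to library compounds with dopamine controls for 90 minutes at 37 degrees C. DiscoveRx reagent added for 30–60 minutes at room temperature; luminescence read, quantitative HTS format.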
The depositor's hits bear a star; ? = inconclusive; . = no result shown. This is a sample that favours compounds with a hit; in the whole collection about 6.1% have one here.

SMILES	D1 PAM	D3 ag	D1 antagonist	D1 ag	D3 antag
Cc1ccccc1Cn1c2ccccc2c2cnn(CC(=O)NC(C)CCc3ccccc3)c(=O)c21 (centres undefined)	-3	-6	1	3	.
Cc1ccc(N2CC(C(=O)Nc3ccc(Cl)cc3Cl)CC2=O)cc1 (centres undefined)	-1	4	-8	-4	.
COC(=O)c1cccc(NC(=O)Nc2ccc(Cl)cc2Cl)c1	-3	-11	-43*	16	-2
Cn1c(O)c(C=NCCCCCC(=O)O)c(=O)n(C)c1=O	.	0	.	.	-7
Cc1[nH]c(C(=O)O)c(C)c1C(=O)OC(C)C	-6	-3	-53*	0	-5
CC(Oc1ccc(Br)cc1)C(=O)N(Cc1ccccc1)c1c(N)n(Cc2ccccc2)c(=O)[nH]c1=O (centres undefined)	.	-5	.	.	-61*
c1ccc2c(c1)nc(N1CCOCC1)c1c3ccccc3[nH]c21	-4	9	-57*	4	10
O=C1CCSc2ccc(S(=O)(=O)Nc3ccc(Cl)c(C(F)(F)F)c3)cc2N1	-5	-9	-17	6	.
O=C(Cn1nnc2ccccc2c1=O)NC1CCCCC1	4	5	-43*	2	-12
Cc1cc(C)c(NC(=O)Nc2ccc3snnc3c2)c(C)c1	-3	1	-29	29	.
CCc1ccc(CN(C)CC(O)COc2cccc3ccccc23)cc1 (centres undefined)	0	-11	10	-1	0
CC(C)(C=O)C1=CC(=O)c2ccccc2C1=O	-4	-28	7	3	-111*
COc1ccc(-n2c(C)cc(C(=O)Cn3nnc4ccccc4c3=O)c2C)cc1	-1	1	-25	3	14
C[C@@H]1CN([C@H](C)CO)C(=O)CCCn2cc(nn2)CO[C@H]1CN(C)C(=O)C1CCCCC1	.	-8	.	.	12
CC1CC(C)CN(C(=O)C2CCN(S(=O)(=O)c3c(Cl)cccc3Cl)CC2)C1 (centres undefined)	0	-5	5	2	9
COc1cc(-c2nc(SCC(=O)Nc3ccc(C)cc3)c(-c3ccc(F)cc3)[nH]2)cc(OC)c1OC	-5	-15	-35*	4	.
CCOC(=O)c1cnc2c(ccc3ccccc32)c1Nc1ccccc1O	-4	-7	-47*	1	.
CN(CC(=O)Nc1ccc(F)c(F)c1F)c1ncnc2sccc12	-11	-4	-9	8	3
CC(C)(C)NC(=O)C1C(c2ccc(C(F)(F)F)cc2)=Nc2ccccc2N1C(=O)c1cccc2ccccc12 (centres undefined)	.	-7	.	.	0
CCCC(=O)NC(c1cccs1)c1cc([N+](=O)[O-])c2cccnc2c1O (centres undefined)	-9	-18	-17	5	?
Cc1cc(C)c2c(c1)/C(=N/NS(=O)(=O)c1ccccc1)CCC2	7	-1	-97*	6	21
O=C(Cc1ccccc1)NNC(=O)c1ccc(NC(=O)c2ccccc2)cc1	4	-2	-11	4	13
Cc1ccc(C(=O)CNc2ccccc2)cc1	1	7	-4	3	-17
CC(CN1CCN(C)CC1)OC(=O)c1ccc(F)cc1 (centres undefined)	3	-17	-12	1	-19
COc1ccc(C(CNS(=O)(=O)c2cccc(F)c2)N2CCCC2)cc1 (centres undefined)	.	-10	.	.	-28
SMILES	D1 PAM	D3 ag	D1 antagonist	D1 ag	D3 antag
COc1ccc(OC)c(NS(=O)(=O)c2ccc(Br)s2)c1	-2	-7	10	3	.
COc1cccc(/C=N/NC(=O)c2[nH]c(C)c(C(=O)N/N=C/c3cccc(OC)c3)c2C)c1	-13	-25	-41*	2	-18
CSc1cc2c(s1)c1cnn(Cc3ccccc3F)c(=O)c1n2C	38*	.	7	4	.
CCOc1ccc(CCNC(=O)c2cn(-c3ccc(OC)cc3)c(=O)c3ccccc23)cc1OCC	-3	-19	2	6	.
C=CCOc1ccc(/C=N/N2C(=O)C(CC(=O)Nc3ccc(F)cc3F)SC2=NC)cc1 (centres undefined)	-6	2	-49*	14	-13
COc1ccc(C(=O)NNC(=O)C(NC(=O)c2cc(OC)cc(OC)c2)C(C)C)cc1 (centres undefined)	-4	-1	-39*	1	11
CCOc1ccccc1Nc1nnc(Cc2ccccc2Cl)c(=O)[nH]1	-10	7	-32*	10	-19
Cc1nnc(NC(=O)c2cccc(NC(=O)C(C)C)c2)s1	1	0	-9	3	-7
Cn1c(NCc2cccc(Br)c2)nc2ccccc21	-1	-13	8	5	-58*
Cc1ccc(S(=O)(=O)n2nc(-c3ccco3)nc2NCc2ccccc2Cl)cc1	0	-4	-5	6	.
Oc1ccc(CNCc2ccc3c(c2)OCO3)c2cccnc12	-2	.	11	11	.
CCCCNC(=O)C1(C)CCCCN1C(=O)c1ccc2ccccc2n1 (centres undefined)	.	-1	.	.	-12
CCCn1c(=O)c(C(=O)Nc2ncccc2C)c(O)c2ccccc21	0	7	-16	49*	4
NS(=O)(=O)c1ccc(N2CCN(CCOc3ccc(Cl)cc3)CC2)nc1	-10	36*	-26	10	-12
O=C1/C(=C\c2ccccc2)CN(C(=O)CCN2CCCCC2)C/C1=C/c1ccccc1	.	-8	.	.	-62*
COc1ccc(/C=N\NC(=O)CC(=O)Nc2cccc(Cl)c2)cc1OC	0	-1	-51*	-1	10
CCCCN(C)CCCNC(=O)c1ccc2c(c1)N(CC)C(=O)c1ccccc1S2=O (centres undefined)	3	-39	-3	2	-84*
O=C(Nc1ccc(F)cc1)c1ccc2c(=O)n3c(nc2c1)CCCCC3	-11	4	-6	4	2
CS(=O)(=O)N1CCN(S(=O)(=O)c2ccccc2[N+](=O)[O-])CC1	-2	-4	-10	2	-7
N#C/C(=C\c1cc([N+](=O)[O-])c(N2CCOCC2)cc1N1CCOCC1)c1nc2ccccc2[nH]1	-4	-2	-3	2	-79*
O=C(COC(=O)c1ccccc1C(=O)c1ccc(Cl)c([N+](=O)[O-])c1)NC1CC1	-9	-18	-41*	-1	-66*
Cc1cccc(CNS(=O)(=O)c2ccc3[nH]c(=O)ccc3c2)c1	-6	-1	-5	3	.
Cn1cc(S(=O)(=O)N2CCCC2)cc1C(=O)Nc1ccc(C(F)(F)F)cc1	-2	-5	0	33*	.
CCOC(=O)C(Cc1ccc(O)cc1)NC(=O)CCc1c[nH]c2ccccc12 (centres undefined)	-3	4	-16	37*	1
CN(C(=O)c1ccc(NC(=O)C2CCCN(C(=O)OC(C)(C)C)C2)cc1)C1CC1 (centres undefined)	.	3	.	.	10
COC(=O)c1[nH]c2ccc(Cl)cc2c1NC(=O)CN1CCc2cc(OC)c(OC)cc2C1	-2	-8	-6	1	?
